Among all 320,000 compounds or so, about 22,000 (6.9%) were called active. Not shown: some 27% with an inconclusive outcome. The call rests on the fitted dose curve; in most records, active means well fitted inhibition curve with a large enough effect; inconclusive means small, poorly fitted or top-dose-only effect, or another doubt; inactive means no such curve, though single readings can be large or run the other way. Shown is part of a subset that was picked to be rich in actives.
Assay: Primary qHTS for delayed death inhibitors of the malarial parasite plastid, 96 hour incubation
Settings: P. falciparum luciferase reporter growth; series mostly up to 28.7 µM; activity change, negative = inhibition: at the top concentration
In short: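 Erythrocytes infected with luciferase-expressing P. falciparum were dispensed at 2% hematocrit and 0.05% parasitemia (final), then incubated with compounds 96 hours at 37 C in 5% CO2. Luminescence after detection reagent addition reported growth.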
On the % scale 0 is the no-effect control and ±100 the full control effect; potency means the concentration at half of the fitted maximal effect.

| Structure (SMILES) | activity change, negative = inhibition | Potency |
| --- | --- | --- |
| O=C(c1ccc2c(c1)OCCO2)C1CCN(S(=O)(=O)c2cccc(F)c2)CC1 | -2.68% (inactive) |  |
| CCc1noc(C)c1C(=O)N1CCCSC1=Nc1ccccc1OC | -9.42% (inactive) |  |
| CCN(CC)CCCNC(=O)COc1ccc2oc3c(c2c1)CCCC3 | -26% (inactive) |  |
| CCOC(=O)C1=C(C)NC(=O)NC1c1ccccc1 (stereo unspecified) | -18.4% (inactive) |  |
| CSc1ccc(CNC(=O)c2ccc(NC(=O)C3=CSCCO3)cc2)cc1 |  | 7.38 µM (active) |
| Cc1cc(C(=O)NNC(=O)c2ccccc2O)c(C)o1 | 57.1% (inactive) |  |
| CCOC(=O)c1c(S(=O)(=O)NCC(=O)Nc2ccc(C)cc2)c(C)n(C)c1C | -14.5% (inactive) |  |
| COc1ccc(C2=NOC(COC(=O)c3ccc4ccccc4n3)C2)cc1 (stereo unspecified) | 18.8% (inactive) |  |
| Cc1nc(N2CCOCC2)c2c(C)c(C(=O)Nc3ccc(C(F)(F)F)cc3)sc2n1 | -2.97% (inactive) |  |
| O=C(CCNC(=O)C1CCN(S(=O)(=O)c2ccccc2)CC1)NC1CC1 | 41.2% (inactive) |  |
| COc1ccc2[nH]c(C(=O)Nc3ccccc3Cl)cc2c1 | 103% (inactive) |  |
| CCn1c(SCc2ccc(C)cc2)nnc1-c1nn(-c2ccccc2)ccc1=O |  | 7.38 µM (active) |
| CN1C/C(=C/c2cccs2)C(=O)/C(=C\c2cccs2)C1 | -17.4% (inactive) |  |
| CSc1nnc(NC(=O)c2nc(S(=O)(=O)Cc3ccc(C)cc3)ncc2Cl)s1 | 2.67% (inactive) |  |
| CCOC(=O)C1=C(c2ccc(OC)cc2)C(=O)c2ccccc2C1=O | 2.89% (inactive) |  |
| CCCCN1CCNC1=S | 23.1% (inactive) |  |
| CCCCCn1c(SCCC(C)C)nc2c1c(=O)[nH]c(=O)n2C |  | 13.1 µM (active) |
| Cc1c(C)c2ccc(OCC(=O)N3CCC(C(=O)O)CC3)c(C)c2oc1=O | 3.28% (inactive) |  |
| NC(=O)C1CCN(C(=O)/C(=C/c2ccco2)NC(=O)c2ccccc2)CC1 | -2.21% (inactive) |  |
| O=[N+]([O-])c1cc([N+](=O)[O-])c(Oc2cc(F)cc(F)c2F)cc1NN1CCCCC1 | 38.5% (inactive) |  |
| C=CCc1ccccc1OCC(O)CN1CCN(CCO)CC1 (stereo unspecified) | -15.9% (inactive) |  |
| Cn1nc(C(=O)OCC(=O)N(Cc2ccccc2)C(C)(C)C)c2ccccc2c1=O | 14.4% (inactive) |  |
| Cc1ccc(OCc2cc(C(=O)N(C)CCc3ccccc3)no2)cc1C |  | 13.1 µM (active) |
| Cc1cc(C)cc(NC(=S)NC2CC3CCCC(C2)N3Cc2cccs2)c1 (stereo unspecified) |  | 2.33 µM (active) |
| O=C(CCCN=C1NS(=O)(=O)c2ccccc21)OCC(=O)c1ccc(F)c(F)c1 | 63.8% (inactive) |  |
| COc1ccc(C(O)(C2CCCCC2)C(CN2CCCC2)c2ccccc2)cc1 (stereo unspecified) | -22.6% (inactive) |  |

| Structure (SMILES) | activity change, negative = inhibition | Potency |
| --- | --- | --- |
| COCCN(C(=O)CC1CCCCC1)c1c(N)n(CC(C)C)c(=O)[nH]c1=O | -19.9% (inactive) |  |
| COc1ccc(-n2c(=O)[nH]c3cc(C(=O)NCCc4ccc(OC)c(OC)c4)ccc3c2=O)c(OC)c1 | 184% (inactive) |  |
| CC1CCCC(C)N1C(=O)COC(=O)COc1ccccc1C#N (stereo unspecified) | -0.308% (inactive) |  |
| COc1ccc(CNC(=O)COC(=O)CCS(=O)(=O)c2ccc(C)cc2)cc1OC | 3.65% (inactive) |  |
| CC(=O)N(CC1CCCO1)C1(C(=O)NC2CCCC2)CCCCC1 (stereo unspecified) |  | 10.4 µM (active) |
| CC(C)(C)NC(=O)C(c1ccco1)N(Cc1ccc2c(c1)OCO2)C(=O)Cn1nnc2ccccc21 (stereo unspecified) |  | 14.7 µM (active) |
| O=C(CN1CCN(c2ccccc2)CC1)Nc1ccc(F)cc1 | 10.7% (inactive) |  |
| O=C(NNC(=O)c1cnccc1C(F)(F)F)c1ccc(Cl)cc1 | 41.6% (inactive) |  |
| O=C(Nc1nccs1)C1CCN(S(=O)(=O)c2ccc(Cl)c(C(F)(F)F)c2)CC1 |  | 13.1 µM (active) |
| CCCc1cc(=O)oc2cc(OCC(=O)Nc3ccc(CN4CCOCC4)cc3)c(Cl)cc12 |  | 10.4 µM (active) |
| S=C(NCc1ccc(Cl)cc1)NC1CCCCC1 | 6.71% (inactive) |  |
| CC1CN(C(=O)CCC(=O)NC2CCN(Cc3ccccc3)CC2)c2ccccc2O1 (stereo unspecified) | 4.48% (inactive) |  |
| Cc1cc(C)cc(N(CC(=O)NC2CCCC2)C(=O)CCC(=O)Nc2cc(C)on2)c1 | -13.5% (inactive) |  |
| Cc1nc2cccnc2nc1C | 36.2% (inactive) |  |
| C/C=C/C(=O)OCc1csc(CC(=O)Nc2ccccc2C)n1 | -7.19% (inactive) |  |
| O=C1CN(C(=O)c2cc(F)cc(F)c2)c2ccccc2N1 | 21.9% (inactive) |  |
| C[C@@H](NC(=O)c1nc[nH]c1C(=O)N1CCN(C(=O)OC(C)(C)C)CC1)c1ccccc1 | 1.65% (inactive) |  |
| O=C(COC(=O)c1ccc(N2CCCC2=O)cc1)c1ccc(OC(F)F)cc1 | -2.98% (inactive) |  |
| CCOc1ccc(N2C(=O)CSC2=NC#N)cc1 | -2.8% (inactive) |  |
| O=C(COC(=O)/C=C/c1ccc2c(c1)OCO2)NC1CCS(=O)(=O)C1 (stereo unspecified) | 13.5% (inactive) |  |
| O=C(Nc1cc(C(F)(F)F)ccc1Cl)c1cc(C2CC2)on1 | -29.2% (inactive) |  |
| CCCn1nc(C(=O)NNC(=O)CCOc2ccccc2OCC)c2ccccc2c1=O | 7.41% (inactive) |  |
| CCOC(=O)N1CCN(C(=O)C2CCN(S(=O)(=O)c3cc(Cl)ccc3OCC)CC2)CC1 | 38.7% (inactive) |  |
| CO[C@H]1[C@@H]2C=CO[C@@H](O[C@H]3O[C@@H](CO)[C@H](O)[C@@H](O)[C@@H]3O)[C@@H]2[C@@]2(CO)O[C@@H]12 | 36.1% (inactive) |  |
| Cc1cc(C)cc(OCC(=O)NC(C)c2ccccc2)c1 (stereo unspecified) | -4.04% (inactive) |  |

From PubChem BioAssay AID504834 (National Center for Advancing Translational Sciences (NCATS), 2011)
